In test [1] the target is Transcription factor E2F1 (Homo sapiens) (UniProt Q01094). Description: ATG_E2F_CIS: Attagene CIS-FACTORIAL HepG2 Assay for human E2F Transcription Factor 1 (AID 2282935). The note with it: HepG2 Attagene cis-reporter, E2F reporter RNA transcripts; actives raise or lower the signal. The gist of the method:
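Fluorescent RT-PCR products, digested with HpaI for 2 h at 37 C, are separated by capillary electrophoresis. Source RNA comes from transfected HepG2 cultures treated for 24 h.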

A short description of test [2]: ATG_E_Box_CIS: Attagene CIS-FACTORIAL HepG2 Assay for human Enhancer Box (E-box) (AID 2282936). Particulars: HepG2 E-box cis-reporter transcription, actives raise or lower the signal. The gist of the method:
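Fluorescent reporter fragments separated by capillary electrophoresis gave the signal; mRNA came from HepG2 cells transfected with cis-element reporters and treated 24 h. Curves fitted bidirectionally relative to DMSO controls.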

Test [3] in a line: ATG_M_61_CIS: Attagene CIS-FACTORIAL HepG2 Assay for M61 Transcription Factor (Internal Marker) (AID 2282937). The note with it: HepG2 Attagene CIS-FACTORIAL M61 internal marker reporter; actives raise or lower the signal. Summed up:
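Endogenous transcription factor activity in HepG2 is read through transiently transfected cis-element reporter units. After 24 h dosing, RNA undergoes reverse transcription, PCR and primer extension with 6-FAM before capillary electrophoresis; DMSO-referenced bidirectional fit.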

Test [4] in a line: ATG_EGR_CIS: Attagene CIS-FACTORIAL HepG2 Assay for human Early Growth Response 1 (EGR1) (AID 2282938). Particulars: HepG2 Attagene CIS-FACTORIAL EGR reporter mRNA; actives raise or lower the signal. Summed up: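 Activity is taken as induction or loss of reporter mRNA versus DMSO, fitted bidirectionally. Transcripts from cis-regulated reporter units in transiently transfected HepG2 were measured after 24 h by RT-PCR with capillary electrophoresis.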

Test [5] in a line: ATG_M_19_CIS: Attagene CIS-FACTORIAL HepG2 Assay for M19 Transcription Factor (Internal Marker) (AID 2282939). Particulars: HepG2 Attagene CIS-FACTORIAL M19 internal marker reporter; actives raise or lower the signal. Summed up:
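HepG2 cells transiently transfected with cis-regulated multiplexed reporter units, dosed 24 h. Reporter mRNA quantified by RT-PCR and capillary electrophoresis; internal background marker fitted bidirectionally versus DMSO.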

Test [6] is described as follows: ATG_ERE_CIS: Attagene CIS-FACTORIAL HepG2 Assay for Estrogen Response Element (ERE) (AID 2282940). The note with it: HepG2 ERE cis-reporter, Attagene RNA transcript; actives raise or lower the signal. The gist of the method:
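HepG2 cells transiently transfected with multiplexed cis-element reporter units, measuring endogenous transcription factor activity; ERE reporter mRNA quantified after 24 h exposure by RT-PCR, fluorescent labelling, HpaI digestion and capillary electrophoresis. Bidirectional change versus DMSO.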

Test [7] in a line: ATG_Ets_CIS: Attagene CIS-FACTORIAL HepG2 Assay for human Erythroblast Transformation Specific (ETS) (AID 2282941). Particulars: HepG2 ETS cis-reporter transcription, actives raise or lower the signal. Summed up:
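Multiplexed reporter transcript profiling: HepG2, 24 h treatment, total RNA to cDNA, PCR, 6-FAM labelling, HpaI cut, capillary electrophoresis. Gain- or loss-of-signal fitted against DMSO.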

Test [8] concerns the target Hepatocyte nuclear factor 3-beta (Homo sapiens) (UniProt Q9Y261). The test is described as follows: ATG_FoxA2_CIS: Attagene CIS-FACTORIAL HepG2 Assay for human Forkhead box A2 (FOXA2) (AID 2282942). The note with it: HepG2 cis-reporter transcription factor activity, 24 h; actives raise or lower the signal. The gist of the method:
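Reporter transcript induction is measured by fluorescence after capillary electrophoresis of RT-PCR products from HepG2 cells exposed 24 h. Cis-regulated reporter units report endogenous factor activity; curves fitted both directions against DMSO.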

The nature of test [9]: ATG_FoxO_CIS: Attagene CIS-FACTORIAL HepG2 Assay for human Forkhead box O (FoxO) (AID 2282943). Particulars: HepG2 Attagene cis-reporter, FoxO element, mRNA; actives raise or lower the signal. Summed up:
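Human hepatoma HepG2 cells carry transiently introduced reporter transcription units controlled by cis promoter elements. Chemical treatment lasted 24 h, and mRNA signal was compared with DMSO.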

Test [10] can be described thus: ATG_GATA_CIS: Attagene CIS-FACTORIAL HepG2 Assay for human GATA Binding Protein (AID 2282944). The note with it: HepG2 GATA cis-element reporter, Attagene multiplex mRNA; actives raise or lower the signal. The gist of the method: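 HepG2 cells transiently transfected with multiplexed cis-element reporter units measure endogenous GATA activity; after 24 h compound exposure, reporter mRNA quantified by RT-PCR and capillary electrophoresis. Changes fitted in both directions vs DMSO.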

Test [11] is described as follows: ATG_GLI_CIS: Attagene CIS-FACTORIAL HepG2 Assay for human Zinc Finger Protein GLI1 (AID 2282945). The note with it: HepG2, Attagene cis-factorial reporter mRNA, GLI element; actives raise or lower the signal. The gist of the method: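 Bidirectional curve fits relative to DMSO, using reporter mRNA levels from RT-PCR plus capillary electrophoresis. Cells were HepG2 transiently carrying cis-regulated reporter constructs, harvested 24 h after dosing.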

The nature of test [12]: ATG_GRE_CIS: Attagene CIS-FACTORIAL HepG2 Assay for human Glucocorticoid Response Elements (GRE) (AID 2282947). Particulars: HepG2 GRE cis-reporter, Attagene multiplex mRNA; actives raise or lower the signal. The gist of the method:
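Multiplexed cis-reporter mRNA induction, HepG2, 24 h post-dose. RT-PCR, FAM-labelled, HpaI-digested amplicons by CE. Bidirectional fit vs DMSO.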

The nature of test [13]: ATG_ISRE_CIS: Attagene CIS-FACTORIAL HepG2 Assay for human Interferon Regulatory Factor 1 (IRF1) binding to an Interferon-Stimulated Response Element (ISRE) (AID 2282948). The note with it: HepG2 ISRE cis-reporter (Attagene), mRNA transcription readout; actives raise or lower the signal. The gist of the method:
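Signal reflects induction or loss of ISRE-linked reporter mRNA in transiently transfected HepG2 cells after a 24 h treatment, detected by fluorescent RT-PCR fragments on capillary electrophoresis and normalised to DMSO.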

Test [14] is described as follows: ATG_M_06_CIS: Attagene CIS-FACTORIAL HepG2 Assay for M06 Transcription Factor (Internal Marker) (AID 2282950). Particulars: HepG2 Attagene CIS-FACTORIAL M06 internal marker reporter; actives raise or lower the signal. Summed up: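 Internal background marker within multiplexed cis-reporter HepG2 system. Cells transiently transfected, dosed 24 h; reporter mRNA measured by RT-PCR, HpaI digestion and capillary electrophoresis. Bidirectional fit relative to DMSO.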

The target in test [15] is Hypoxia-inducible factor 1-alpha (Homo sapiens) (UniProt Q16665). The test is described as follows: ATG_HIF1a_CIS: Attagene CIS-FACTORIAL HepG2 Assay for human Hypoxia Inducible Factor 1 (HIF1A) (AID 2282951). Particulars: HepG2 Attagene cis-factorial HIF1a reporter transcription; actives raise or lower the signal. The gist of the method: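 Fluorescence intensity of capillary-separated, 6-FAM-labelled reporter amplicons gives mRNA induction in HepG2 cells carrying transfected cis-promoter reporter units; cells exposed 24 h, responses fitted up or down from DMSO.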
Chain of Hypoxia-inducible factor 1-alpha (Homo sapiens) (Q16665 whole entry, looked up): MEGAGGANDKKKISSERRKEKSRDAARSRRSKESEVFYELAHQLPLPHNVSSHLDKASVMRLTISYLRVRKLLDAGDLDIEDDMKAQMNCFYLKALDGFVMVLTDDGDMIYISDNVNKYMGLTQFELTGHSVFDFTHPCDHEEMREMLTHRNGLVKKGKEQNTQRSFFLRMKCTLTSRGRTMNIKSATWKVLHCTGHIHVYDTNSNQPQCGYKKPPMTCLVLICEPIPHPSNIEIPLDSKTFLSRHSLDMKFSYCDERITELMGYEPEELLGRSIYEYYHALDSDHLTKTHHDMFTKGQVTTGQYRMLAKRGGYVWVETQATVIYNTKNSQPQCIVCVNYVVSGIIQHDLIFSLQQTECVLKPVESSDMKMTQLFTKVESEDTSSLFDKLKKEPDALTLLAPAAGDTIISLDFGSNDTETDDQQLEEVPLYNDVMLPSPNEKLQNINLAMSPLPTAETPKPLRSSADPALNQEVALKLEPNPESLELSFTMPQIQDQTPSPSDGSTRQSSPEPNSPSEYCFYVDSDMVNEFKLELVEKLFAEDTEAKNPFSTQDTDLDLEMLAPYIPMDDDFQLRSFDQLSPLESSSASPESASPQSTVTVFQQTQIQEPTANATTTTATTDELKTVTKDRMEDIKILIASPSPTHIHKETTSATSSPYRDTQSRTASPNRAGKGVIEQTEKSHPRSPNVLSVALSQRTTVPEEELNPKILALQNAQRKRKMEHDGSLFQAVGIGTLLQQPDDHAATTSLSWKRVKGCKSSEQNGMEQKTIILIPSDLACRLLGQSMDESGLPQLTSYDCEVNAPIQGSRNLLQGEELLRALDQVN

Test [16] concerns the target Heat shock factor protein 1 (Homo sapiens) (UniProt Q00613). Description: ATG_HSE_CIS: Attagene CIS-FACTORIAL HepG2 Assay for human Heat Shock Transcription Factor 1 (HSE) (AID 2282953). Particulars: HepG2 HSE cis-reporter, Attagene RNA transcription; actives raise or lower the signal. Summed up: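 HepG2 cells transfected with cis-promoter reporter units sensing endogenous transcription factor activity; reporter mRNA quantified 24 h post-dose by RT-PCR and capillary electrophoresis of 6-FAM-labelled products. Bidirectional fitting against DMSO.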

Test [17] in a line: ATG_PBREM_CIS: Attagene CIS-FACTORIAL HepG2 Assay for human Phenobarbital-responsive Enhancer Module (PBREM) (AID 2282955). The note with it: HepG2 PBREM cis-reporter, Attagene multiplexed transcription; actives raise or lower the signal. Summed up:
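Cells were transfected with cis-element reporter units and treated for 24 h, after which RNA was extracted and reporter transcripts measured by RT-PCR and capillary electrophoresis.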

Test [18] in a line: ATG_M_32_CIS: Attagene CIS-FACTORIAL HepG2 Assay for M32 Transcription Factor (Internal Marker) (AID 2282949).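 Note: background control marker of the multiplexed CIS panel rather than a real target.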 The note with it: HepG2 Attagene cis-factorial M32 reporter, mRNA; actives raise or lower the signal. The gist of the method:
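Transient MRTU transfection of HepG2; 24 h compound treatment; TriZol RNA, oligo(dT) RT, reporter PCR, 6-FAM primer extension, HpaI cut, CE. Gain/loss of signal vs DMSO.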

Test [19] has as its target Hepatocyte nuclear factor 6 (Homo sapiens) (UniProt Q9UBC0). Description: ATG_HNF6_CIS: Attagene CIS-FACTORIAL HepG2 Assay for human Hepatocyte Nuclear Factor 6 (HNF6) (AID 2282952). Particulars: HepG2 Attagene cis-factorial HNF6 reporter transcription; actives raise or lower the signal. Summed up:
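Endogenous factor activity read in transiently transfected HepG2 via promoter-regulated reporter transcripts. RNA harvested 24 h post-dosing, reverse-transcribed, PCR-amplified, FAM-labelled, HpaI-digested and resolved by capillary electrophoresis; fitted in both directions against DMSO.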

A short description of test [20]: ATG_MRE_CIS: Attagene CIS-FACTORIAL HepG2 Assay for human Metal Responsive Element (MRE) (AID 2282954). The note with it: HepG2 MRE cis-reporter transcription, Attagene multiplex; actives raise or lower the signal. Summed up:
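Multiplexed cis-reporter assay in human HepG2 liver cells, 24 h incubation with test chemical. Reporter transcripts measured by RT-PCR and capillary electrophoresis; values from bidirectional curve fitting versus DMSO.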

Several values for one entry are separate records, joined by “and”; a condition that tells them apart may be missing. Identical values can stand only once. Activity calls are given as the source filed them. Rule for the calls: active = hit-call score of the fitted dose curve at least 0.9, where 1 is the maximum; inactive = score below 0.9.

Chain of Hepatocyte nuclear factor 6 (Homo sapiens) (Q9UBC0 whole entry, looked up): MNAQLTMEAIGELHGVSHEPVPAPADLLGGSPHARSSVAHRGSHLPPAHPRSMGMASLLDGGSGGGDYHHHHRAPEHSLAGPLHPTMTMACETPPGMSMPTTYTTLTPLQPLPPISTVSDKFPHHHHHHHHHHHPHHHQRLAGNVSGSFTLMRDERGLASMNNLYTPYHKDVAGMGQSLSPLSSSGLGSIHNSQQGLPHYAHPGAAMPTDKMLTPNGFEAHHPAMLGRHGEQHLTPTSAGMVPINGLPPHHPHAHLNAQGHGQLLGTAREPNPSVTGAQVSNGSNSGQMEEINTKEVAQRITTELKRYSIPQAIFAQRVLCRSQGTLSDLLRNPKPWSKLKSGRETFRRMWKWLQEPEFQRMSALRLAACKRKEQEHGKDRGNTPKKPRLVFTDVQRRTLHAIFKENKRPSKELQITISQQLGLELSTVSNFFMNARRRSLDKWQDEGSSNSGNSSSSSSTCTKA
Chain of Transcription factor E2F1 (Homo sapiens) (Q01094 whole entry, looked up): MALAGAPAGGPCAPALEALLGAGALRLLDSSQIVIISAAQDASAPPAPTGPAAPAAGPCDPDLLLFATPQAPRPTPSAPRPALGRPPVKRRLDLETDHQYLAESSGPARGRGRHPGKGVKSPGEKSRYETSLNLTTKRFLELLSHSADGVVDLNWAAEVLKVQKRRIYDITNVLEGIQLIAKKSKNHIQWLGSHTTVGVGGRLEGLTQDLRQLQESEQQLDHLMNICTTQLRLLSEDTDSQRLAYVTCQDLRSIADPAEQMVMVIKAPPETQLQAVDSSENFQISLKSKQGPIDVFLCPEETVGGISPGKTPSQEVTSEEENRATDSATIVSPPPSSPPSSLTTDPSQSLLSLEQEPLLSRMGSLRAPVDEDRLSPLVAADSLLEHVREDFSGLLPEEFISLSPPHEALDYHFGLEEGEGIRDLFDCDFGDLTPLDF
Chain of Hepatocyte nuclear factor 3-beta (Homo sapiens) (Q9Y261 whole entry, looked up): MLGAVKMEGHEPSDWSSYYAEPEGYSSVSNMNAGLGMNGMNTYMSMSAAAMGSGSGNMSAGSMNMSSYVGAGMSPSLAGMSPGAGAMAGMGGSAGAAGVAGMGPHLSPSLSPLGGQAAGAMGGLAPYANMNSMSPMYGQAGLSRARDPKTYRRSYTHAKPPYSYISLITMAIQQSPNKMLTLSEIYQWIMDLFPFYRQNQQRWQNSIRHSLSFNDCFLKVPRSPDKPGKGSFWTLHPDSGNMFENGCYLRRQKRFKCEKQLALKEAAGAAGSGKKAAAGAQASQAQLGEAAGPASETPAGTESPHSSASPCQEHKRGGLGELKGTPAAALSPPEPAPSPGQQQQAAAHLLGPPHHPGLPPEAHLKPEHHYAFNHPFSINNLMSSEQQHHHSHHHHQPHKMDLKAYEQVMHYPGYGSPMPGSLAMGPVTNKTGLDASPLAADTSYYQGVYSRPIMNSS
Chain of Heat shock factor protein 1 (Homo sapiens) (Q00613 whole entry, looked up): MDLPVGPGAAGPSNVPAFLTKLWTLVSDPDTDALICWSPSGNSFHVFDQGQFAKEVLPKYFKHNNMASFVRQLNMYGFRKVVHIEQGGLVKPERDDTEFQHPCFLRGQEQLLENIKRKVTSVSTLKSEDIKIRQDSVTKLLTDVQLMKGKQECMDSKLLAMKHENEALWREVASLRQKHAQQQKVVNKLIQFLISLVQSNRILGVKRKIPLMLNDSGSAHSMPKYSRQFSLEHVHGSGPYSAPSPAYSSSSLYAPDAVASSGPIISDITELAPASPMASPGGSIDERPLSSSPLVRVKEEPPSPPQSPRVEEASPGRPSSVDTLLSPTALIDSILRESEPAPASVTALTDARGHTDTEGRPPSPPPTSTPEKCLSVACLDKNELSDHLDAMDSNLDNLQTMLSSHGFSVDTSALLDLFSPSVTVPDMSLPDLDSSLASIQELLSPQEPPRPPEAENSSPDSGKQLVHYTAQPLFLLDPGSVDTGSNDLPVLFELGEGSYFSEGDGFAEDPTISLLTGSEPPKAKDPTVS

In the case of `Cc1nc(-c2ccccn2)ncc1C(=O)Nn1cc(C)c2cc(F)ccc21`, the call in test [1], in [2], in test [3], in [4], in test [5] and in [6] was inactive. Moreover, the result in test [7], in test [8], in test [9], in test [10], in test [11] and in test [12] was inactive. Besides, the molecule was classed as inactive in test [13], in test [14], in test [16] and in test [17]. Also, in [15], the concentration at half-maximal activity (AC50) is 48 µM (active).
In the case of `CC(C)C(=O)Nc1ccc([N+](=O)[O-])c(C(F)(F)F)c1`, the outcome in test [1], in test [2], in [3], in test [4], in [5] and in [6] was inactive. For the same molecule, the call in [7], in test [8], in [9], in test [10], in test [11] and in test [13] was inactive. Moreover, the call in test [18], in test [14], in test [19] and in [17] was inactive. The AC50 in [16] was 167 µM (active).
`CCOc1ccc2[nH]cc(C(=O)NCc3ccccc3)c(=O)c2n1`: the molecule was classed as inactive in test [1], in test [2], in [3], in [4], in [5] and in test [6]. The outcome in [7], in test [8], in [9], in [10], in test [11] and in [13] was inactive. The molecule was called inactive in test [18], in [14], in test [15], in test [19], in test [16] and in test [20]. Besides, in test [17], the outcome was inactive.
As for `OC(CCl)CCl`, the result in test [1], in test [2], in [3], in test [4], in [5] and in test [6] was inactive. The outcome in test [7], in test [8], in [9], in [10], in [11] and in [12] was inactive. Besides, the outcome in test [13], in [14], in test [15], in test [16], in [20] and in test [17] was inactive.
Take `NNC(=O)c1ccncc1`: the outcome in test [1], in test [2], in test [3], in [4], in [5] and in test [8] was inactive. Moreover, the call in test [9], in test [10], in [11], in test [12], in test [13] and in [18] was inactive. The result in [14], in test [16], in test [20] and in test [17] was inactive. The concentration at half-maximal activity (AC50) in test [6] is 26.6 µM (active).
For `Cc1cccc(O)c1C`, the molecule was classed as inactive in [1], in test [2], in test [3], in [4], in test [5] and in test [8]. Besides, the molecule was classed as inactive in test [9], in test [10], in [11], in [12], in test [13] and in test [18]. The result in [14], in test [15], in test [19], in [16] and in [17] was inactive. In test [6], the AC50 is 59.3 µM (active) and 59.6 µM (active).
Turning to `COCc1nnc(-c2ccc[n+]([O-])c2)n1-c1c(Cl)c(Cl)cc2[nH]c(=O)c(=O)[nH]c12`, the result in [1], in test [2], in test [3], in [4], in test [5] and in test [6] was inactive. Besides, the outcome in test [7], in test [8], in test [9], in test [10], in test [11] and in test [13] was inactive. Moreover, the molecule was called inactive in test [14], in test [15], in test [19], in test [16] and in [20].

(Values after PubChem BioAssay (EPA / NIEHS).)
